Compound activity: PubChem, National Center for Advancing Translational Sciences (NCATS)
Sfp PPTase inh: Sfp phosphopantetheinyl transferase inhibition | 310,000 compounds, 3.5% hits | Potency, µM, without a hit: largest response in the series, negative = inhibition, most hits filed as inhibitors | AID 1490 | Biochemical Sfp PPTase activity, qHTS;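 note: the enzyme is Sfp with the accession as filed and its product quenches rhodamine fluorescence; 0% = enzyme reaction without inhibitor and -100% = no enzyme wells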
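Buffer: 50 mM Hepes-Na pH 7.6, 10 mM MgCl2, 0.01% Nonidet P-40, 0.01% BSA. Enzyme 15 nM, pre-exposed to compound 15 min; substrates then added and fluorescence change tracked over 30 min.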
HP1b binding inh: HP1-beta chromodomain-methylated histone interaction inhibition | P83916 | AlphaScreen HP1-beta / biotin-H3K9me3 peptide binding | Potency, µM (highest dose often 114 µM), inactives show at the highest dose activity change, negative = inhibition, hits mostly inhibitors | 390,000 compounds, 0.56% hits; note: nearly all actives have a fitted effect of over 70% in size
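Compound inhibition of the preformed complex between 50 nM HP1-beta and 50 nM biotinylated H3K9me3 peptide was read by AlphaScreen. Buffer was PBS pH 7.4 with 0.01% Tween-20. Incubations ran 30 min at room temperature, with 10 ug/mL donor/acceptor beads.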
JMJD2A Tudor inh: inhibitors of human JMJD2A Tudor domain; 390,000 compounds, 4.4% hits; O75164; AID 504339; AlphaScreen JMJD2A-Tudor / H3K4me3 peptide binding; Potency, µM (highest dose often 114 µM), inactives show at the highest dose activity change, negative = inhibition, actives largely listed as inhibitors; note: % is set by controls: 0 for no effect and ±100 for the full control effect; nearly all actives have a fitted effect of over 50% in size
Target sequence (O75164 whole entry, looked up, the tested form may be a part): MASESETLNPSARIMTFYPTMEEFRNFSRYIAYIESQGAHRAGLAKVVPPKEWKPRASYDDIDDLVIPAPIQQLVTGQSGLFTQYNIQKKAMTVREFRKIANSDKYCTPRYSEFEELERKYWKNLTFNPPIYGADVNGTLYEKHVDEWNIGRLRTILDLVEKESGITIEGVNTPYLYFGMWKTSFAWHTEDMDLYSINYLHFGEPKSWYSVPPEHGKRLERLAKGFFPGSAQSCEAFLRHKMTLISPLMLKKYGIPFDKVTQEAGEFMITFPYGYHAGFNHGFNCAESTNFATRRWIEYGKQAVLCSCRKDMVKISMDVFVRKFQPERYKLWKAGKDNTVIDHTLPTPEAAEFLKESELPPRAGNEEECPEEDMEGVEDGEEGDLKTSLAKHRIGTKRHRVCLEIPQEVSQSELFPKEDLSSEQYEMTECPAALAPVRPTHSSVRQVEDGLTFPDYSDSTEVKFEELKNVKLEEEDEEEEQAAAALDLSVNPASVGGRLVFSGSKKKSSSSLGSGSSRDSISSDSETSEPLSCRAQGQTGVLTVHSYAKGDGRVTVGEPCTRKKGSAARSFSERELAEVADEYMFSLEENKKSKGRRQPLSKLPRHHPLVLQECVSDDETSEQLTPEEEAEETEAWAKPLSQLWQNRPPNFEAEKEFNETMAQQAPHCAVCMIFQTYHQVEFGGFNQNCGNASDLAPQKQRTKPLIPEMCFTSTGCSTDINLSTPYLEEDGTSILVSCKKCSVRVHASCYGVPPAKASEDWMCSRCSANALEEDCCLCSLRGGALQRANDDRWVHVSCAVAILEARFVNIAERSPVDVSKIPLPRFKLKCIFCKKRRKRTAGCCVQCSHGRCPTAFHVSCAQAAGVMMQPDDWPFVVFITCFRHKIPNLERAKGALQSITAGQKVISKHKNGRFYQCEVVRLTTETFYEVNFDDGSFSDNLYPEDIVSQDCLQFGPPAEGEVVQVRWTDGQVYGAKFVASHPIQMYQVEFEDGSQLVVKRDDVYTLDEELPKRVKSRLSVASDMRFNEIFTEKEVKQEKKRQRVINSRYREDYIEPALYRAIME
L3MBTL1 block: L3MBTL1 (human) inhibition | Q9Y468 | AlphaScreen L3MBTL1–H3K9me1 peptide binding | Potency, µM (series often up to 57.1 µM), for the others: at the highest dose activity, negative = inhibition, most hits filed as inhibitors | 230,000 compounds, 0.66% hits | AID 485360; note: % is set by controls: 0 for no effect and ±100 for the full control effect; nearly all actives have a fitted effect of over 60% in size
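Displacement of a biotinylated histone H3(1-15) peptide monomethylated at Lys9 (75 nM) from L3MBTL1 (50 nM) was measured by AlphaScreen after a 30 min room-temperature compound incubation; cefsulodin titration served as intraplate control.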
BAZ2B block: blocks human BAZ2B; Potency, µM (titrated, usually from 114 µM), for the others: at the top dose activity change, negative = inhibition, actives largely listed as inhibitors; AlphaScreen BAZ2B-H3K14Ac peptide displacement; Q9UIF8; 360,000 compounds, 4.4% hits; AID 504333; note: % is set by controls: 0 for no effect and ±100 for the full control effect; nearly all actives have a fitted effect of over 60% in size
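Complex of BAZ2B and biotin-H3K14Ac (50 nM apiece) forms over 30 min at RT, then faces library compounds up to 110 uM for another 30 min; AlphaScreen beads added, 20 min dark incubation, luminescence read.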
G9a block: blocks human histone lysine methyltransferase G9a; Q96KQ7; G9a H3K9 monomethylation, AlphaScreen, 2 h; Potency, µM (titrated, usually from 102 µM), for inactives: at the highest dose activity, negative = inhibition, actives largely listed as inhibitors; 350,000 compounds, 8.8% hits; AID 504332; note: % is set by controls: 0 for no effect and ±100 for the full control effect; nearly all actives have a fitted effect of over 75% in size
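Step 1: enzyme (final 20 nM) with compound, 15 min RT. Step 2: substrate peptide 500 nM and SAM 20 uM, 2 h RT. Step 3: anti-H3K9me1 antibody and AlphaScreen beads, 10 min, then plate read.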
* hit, by the source's call; ? = inconclusive; . = not tested or not shown; [ ] = remark or other dose. Only some compounds are listed: those with a hit (about 12% of all), similar ones and a draw of the others. Calls come from the whole dose curve; as a rule, active = well fitted curve in the direction sought with a large enough effect; inconclusive = small, poorly fitted or top-dose-only effect, or another doubt; inactive = no such curve, though single readings can be large; an effect the other way counts as inactive or inconclusive. Potency is the fitted concentration of half-maximal effect.

SMILES	Sfp PPTase inh	HP1b binding inh	JMJD2A Tudor inh	L3MBTL1 block	BAZ2B block	G9a block
CC(N)C(=O)NCC(=O)NC1CSSCC(C(=O)O)NC(=O)C(CO)NC(=O)C(C(C)O)NC(=O)C(Cc2ccccc2)NC(=O)C(C(C)O)NC(=O)C(CCCCN)NC(=O)C(Cc2c[nH]c3ccccc23)NC(=O)C(Cc2ccccc2)NC(=O)C(Cc2ccccc2)NC(=O)C(CC(N)=O)NC(=O)C(CCCCN)NC1=O (centres undefined)	2%	.	.	.	.	?
CCOC(=O)C12CC1/C(=N\O)c1ccccc1O2 (centres undefined)	-11%	.	.	.	.	-15%[59 µM]
CCN(CC)C(=O)CSc1nnc(-c2ccco2)n1N	12%	35%	37%	3%	-5%	-2%[12.7 µM]
Oc1ccccc1C=NN1CCCCCC1	.	?	45µM*	.	.	.
Cc1ccc(-c2nc3cccc(C)n3c2Nc2ccc3c(c2)OCO3)o1	.	?	40µM*	.	28µM*	18µM*
CCCOc1ccc(NC(=O)Cc2ccc(S(=O)(=O)N3CCOCC3)s2)cc1OCCC	.	-22%	?	-15%	-39%	79µM*
O=C1CCCC(O)=C1N=Nc1cccc(C(=O)O)c1	-23%	-26%	89µM*	8.9µM*	.	28µM*
Cc1ccc(C(=O)CSc2nnc(-c3ccccc3N)n2C)cc1C	7%	27%	-23%	6%	3%	-7%[59 µM]
O=C(c1cnn2c1NC(c1ccc(Br)cc1)CC2C(F)(F)F)N1CCN(C23CC4CC(CC(C4)C2)C3)CC1 (centres undefined)	11%	10%	-19%	-7%	-30%	28µM*
CCOc1ccccc1CNC(=O)c1cc2c(=O)n(Cc3ccccc3)ccc2nc1C	.	2%	-17%	.	-12%	3%[59 µM]
COCCn1c(=O)[nH]c(=O)c2c1nc(-c1ccc(-c3ccc(Cl)cc3[N+](=O)[O-])o1)n2Cc1ccccc1	?	?	?	-15%	?	8.9µM*
O=[N+]([O-])c1ccc(N2CCCCC2)c(-c2nn[nH]n2)c1	-4%	19%	-12%	2%	?	45µM*
COc1cccc(N=Nc2ccc3cccnc3c2O)c1	15%	?	14µM*	.	13µM*	7.1µM*
Cc1ccc(NC(=S)N/N=C2\CC3CC=CC23)c(C)c1 (centres undefined)	32µM*	-8%	?	.	-34%	?
CCN1/C(=C/C=C/c2oc3ccc4ccccc4c3[n+]2CC)Oc2ccc3ccccc3c21	8.9µM*	-10%	?	?	?	?
COc1ccc(N2CCN(CCCn3c(=S)[nH]c4ccccc4c3=O)CC2)cc1	2%	27%	?	.	28µM*	7%
O=C(CC1(O)C(=O)Nc2ccccc21)c1ccc2c(c1)OCO2 (centres undefined)	21%	3%	-13%	.	5%	-43%
CCCOc1ccc(C(=O)NNC(=S)NC(=O)c2cccs2)cc1	28%	-12%[57 µM]	?	.	-26%	?
CCOC(=O)c1c(C)oc2ncnc(N3CCN(c4ccccc4)CC3)c12	.	-6%	-30%	.	-14%[57.1 µM]	-11%[59 µM]
CCCCc1nnc(NC(=O)CCS(=O)(=O)Cc2ccccc2)s1	6%	22%	1%	.	-2%	?
CN(C)c1ccc(/C=C/c2ccc3ccccc3n2)cc1	?	5%	?	39%	50µM*	45µM*
Cc1cccc(NNC(N)=S)c1C	40µM*	28%	-13%	-4%	-24%	20µM*
CCN1CCN(c2ccc(S(=O)(=O)N3CCCCC3)cc2NC(=O)Cc2ccc(Cl)c(Cl)c2)CC1	.	-9%	?	-13%	?	40µM*
CC(C)CC(=O)N1CCN(Cc2ccccc2[N+](=O)[O-])CC1	56µM*	32µM*	1.3µM*	-5%	25µM*	14µM*
CC1CCN(CC(=O)Nc2ccc(S(=O)(=O)N3CCC(C)CC3)cc2)CC1	-25%	?	0.79µM*	1%	?	.
SMILES	Sfp PPTase inh	HP1b binding inh	JMJD2A Tudor inh	L3MBTL1 block	BAZ2B block	G9a block
CCc1ccc(CN(Cc2cccnc2)C(=O)/C=C/c2ccc(OC)cc2)cc1	?	0%	-28%	.	-24%	50µM*
COc1cc(-c2nc3ccc(C)cn3c2Nc2ccc(Cl)cc2)ccc1O	.	-16%	?	.	-32%	?
CCOc1ccc(C(=O)c2cn(CC(=O)Nc3ccc4c(c3)OCO4)c3ccc(OCC)cc3c2=O)cc1	.	30%	-1%	.	3%	8%[59 µM]
CC(=O)c1cccc(OCc2cc(C(=O)N(C)CCC3CCOCC3)no2)c1	21%	35%	11%	.	-3%[57.1 µM]	45µM*
Cc1cc(NC(=O)CSc2ccc3nnc(-c4ccc(Cl)cc4)n3n2)no1	2%	23%	-4%	.	-4%	22µM*
CC(C)(C)c1cc[n+](-c2[nH]c(=O)sc2/C=N/N=C(\[O-])c2cccnc2)cc1	-15%	37%	-16%	.	3%	?
COc1cn(CC(=O)Nc2cccc(C)c2)c(CN2CCCCC2)cc1=O	.	24%	1%	.	0%	1%[59 µM]
CCN(CC)c1ccc(NC(=O)c2c(C)noc2C)cc1	-4%	15%	-27%	.	?	28µM*
Cc1ccc(CNS(=O)(=O)c2cc(F)ccc2CN2C(=O)c3cccnc3C2=O)o1	5%	50%	-19%	.	50µM*	?
COCCOC(=O)/C(C#N)=C/c1cn(Cc2ccccc2)nc1-c1cccnc1	10%	16%	35µM*	?	79µM*	?
N#Cc1ccc(COn2nnc3ccccc32)cc1	22%	44%	-10%	12%	4%	89µM*
COc1ccc(Nc2ccc(S(=O)(=O)N3CCCCCC3)cc2[N+](=O)[O-])cc1	0%	25µM*	6.3µM*	?	10µM*	11µM*
Cc1cc(/C=C2\C(=N)N3N=C(S(C)(=O)=O)SC3=NC2=O)c(C)n1Cc1ccccc1	45µM*	-19%	?	.	-37%	45µM*
COC(=O)N1CCC2(CC1)CN(C(=O)Nc1ccc(OC)cc1)C2	6%	.	.	.	.	12%[12.7 µM]
CN(C)c1ccc(NC(=O)c2cn(-c3ccccc3)nc2-c2cccs2)cc1	-5%	?	14µM*	.	35µM*	10µM*
CCc1ccc(NC(=O)C(C)OC(=O)C2CCN(c3ccc(C(F)(F)F)cn3)CC2)cc1 (centres undefined)	.	24%	5%	6%	3%	7%
COc1ccc(-c2nc(SCC(=O)NCCCc3ccccc3)n[nH]2)cc1	.	26%[57 µM]	-6%	.	3%	11%[59 µM]
